The supplement of paper PMC11732987, “Enantioselective OTUD7B fragment discovery through chemoproteomics screening and high-throughput optimisation” (Communications Chemistry, 2025)
Values without a mark were called inactive.

Tests used:
Assay in all cases: log2 ratio of Biotin-Ahx-Ub-VS probe labelling (fragment/DMSO); higher = less target engagement (more negative = stronger competition), active = hit call of the paper (q ≤ 0.05, log2 ratio ≤ -1)
Details in all cases: compound concentration: 200 uM; treatment time: 3 h
OTUD6B = molecular target: T1, OTUD6B (UniProt Q8N6M0)
T1 sequence (whole entry): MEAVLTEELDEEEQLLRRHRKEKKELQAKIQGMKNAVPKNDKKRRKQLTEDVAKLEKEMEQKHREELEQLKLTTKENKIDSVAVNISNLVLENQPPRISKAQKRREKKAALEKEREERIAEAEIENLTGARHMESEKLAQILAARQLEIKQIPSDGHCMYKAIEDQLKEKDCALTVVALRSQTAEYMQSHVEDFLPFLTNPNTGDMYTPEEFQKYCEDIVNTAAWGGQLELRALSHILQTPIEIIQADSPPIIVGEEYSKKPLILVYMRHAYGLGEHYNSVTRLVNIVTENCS
Summary of the method: (§1)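 Labelled DUBs from HEK293T lysate were NeutrAvidin-enriched, digested with LysC and trypsin, and run by diaPASEF LC-MS/MS. Before that, each 495 µg sample in Tris/CHAPS/IGEPAL buffer with protease inhibitors was treated in triplicate with fragment at 200 µM or vehicle for 3 h, then with Biotin-Ahx-Ub-VS at 0.5 µM final for 1 h. Values are average log2 ratios of fragment over vehicle by unpaired t-test, based on global-median-normalised Spectronaut label-free quantities from proteins with ≥2 unique peptides.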

OTUD7B = molecular target: T2, OTUD7B (UniProt Q6GQQ9)
T2 sequence (whole entry): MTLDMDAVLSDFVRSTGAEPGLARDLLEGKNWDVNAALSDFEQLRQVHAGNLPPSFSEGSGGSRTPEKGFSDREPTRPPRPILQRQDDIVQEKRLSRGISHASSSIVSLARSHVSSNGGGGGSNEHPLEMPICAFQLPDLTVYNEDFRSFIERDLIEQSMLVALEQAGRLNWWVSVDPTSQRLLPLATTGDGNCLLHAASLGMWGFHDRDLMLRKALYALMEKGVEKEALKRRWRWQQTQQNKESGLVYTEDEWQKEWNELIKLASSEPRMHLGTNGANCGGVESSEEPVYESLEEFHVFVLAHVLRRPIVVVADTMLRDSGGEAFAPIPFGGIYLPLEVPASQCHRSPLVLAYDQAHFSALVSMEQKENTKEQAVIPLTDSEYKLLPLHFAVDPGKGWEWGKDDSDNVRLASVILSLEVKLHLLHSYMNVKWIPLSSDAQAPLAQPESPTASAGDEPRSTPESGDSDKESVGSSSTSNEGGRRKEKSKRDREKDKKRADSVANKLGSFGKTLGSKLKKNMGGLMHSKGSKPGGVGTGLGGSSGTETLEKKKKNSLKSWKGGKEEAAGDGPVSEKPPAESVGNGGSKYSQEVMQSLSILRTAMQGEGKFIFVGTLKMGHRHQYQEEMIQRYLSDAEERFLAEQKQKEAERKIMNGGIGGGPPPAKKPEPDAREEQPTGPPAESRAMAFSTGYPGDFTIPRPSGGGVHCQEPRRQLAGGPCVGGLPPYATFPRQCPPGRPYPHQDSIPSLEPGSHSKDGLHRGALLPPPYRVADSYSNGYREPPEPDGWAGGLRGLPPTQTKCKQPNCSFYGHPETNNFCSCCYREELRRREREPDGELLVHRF
Summary of the method: as §1

PRPF8 = PRPF8 (UniProt Q6P2Q9)
Summary of the method: as §1

PSMD7 = molecular target: T3, PSMD7 (UniProt P51665)
T3 sequence (whole entry): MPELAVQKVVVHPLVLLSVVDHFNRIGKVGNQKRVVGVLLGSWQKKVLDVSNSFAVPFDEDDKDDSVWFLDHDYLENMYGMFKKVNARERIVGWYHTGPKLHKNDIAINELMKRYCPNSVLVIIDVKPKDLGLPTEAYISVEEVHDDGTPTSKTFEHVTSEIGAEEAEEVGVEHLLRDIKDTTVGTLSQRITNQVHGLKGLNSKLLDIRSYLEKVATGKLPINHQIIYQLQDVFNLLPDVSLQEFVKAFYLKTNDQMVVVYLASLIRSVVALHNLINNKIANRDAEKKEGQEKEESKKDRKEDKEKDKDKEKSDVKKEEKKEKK
Summary of the method: as §1

UCHL1 = UCHL1 (UniProt P09936)
Summary of the method: as §1

UCHL3 = molecular target: T4, UCHL3 (UniProt P15374)
T4 sequence (whole entry): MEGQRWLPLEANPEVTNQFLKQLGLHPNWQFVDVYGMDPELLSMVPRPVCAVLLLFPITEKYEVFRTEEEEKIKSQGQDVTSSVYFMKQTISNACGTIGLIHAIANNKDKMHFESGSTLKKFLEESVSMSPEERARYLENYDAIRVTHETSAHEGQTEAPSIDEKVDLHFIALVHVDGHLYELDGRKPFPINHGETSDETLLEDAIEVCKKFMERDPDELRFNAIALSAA
Summary of the method: as §1

UCHL5 = molecular target: T5, UCHL5 (UniProt Q9Y5K5)
T5 sequence (whole entry): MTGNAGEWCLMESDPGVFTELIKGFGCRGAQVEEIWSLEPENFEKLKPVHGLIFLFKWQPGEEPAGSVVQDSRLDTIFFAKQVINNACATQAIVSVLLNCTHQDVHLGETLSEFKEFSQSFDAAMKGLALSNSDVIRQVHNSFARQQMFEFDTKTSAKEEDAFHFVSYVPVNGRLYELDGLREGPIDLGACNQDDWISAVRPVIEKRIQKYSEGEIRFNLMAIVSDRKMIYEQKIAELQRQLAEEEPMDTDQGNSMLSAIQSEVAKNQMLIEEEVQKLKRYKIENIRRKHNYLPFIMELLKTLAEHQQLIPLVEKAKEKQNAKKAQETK
Summary of the method: as §1

USP10 = USP10 (UniProt Q14694)
Summary of the method: as §1

USP15 = molecular target: T6, USP15 (UniProt Q9Y4E8)
T6 sequence (whole entry): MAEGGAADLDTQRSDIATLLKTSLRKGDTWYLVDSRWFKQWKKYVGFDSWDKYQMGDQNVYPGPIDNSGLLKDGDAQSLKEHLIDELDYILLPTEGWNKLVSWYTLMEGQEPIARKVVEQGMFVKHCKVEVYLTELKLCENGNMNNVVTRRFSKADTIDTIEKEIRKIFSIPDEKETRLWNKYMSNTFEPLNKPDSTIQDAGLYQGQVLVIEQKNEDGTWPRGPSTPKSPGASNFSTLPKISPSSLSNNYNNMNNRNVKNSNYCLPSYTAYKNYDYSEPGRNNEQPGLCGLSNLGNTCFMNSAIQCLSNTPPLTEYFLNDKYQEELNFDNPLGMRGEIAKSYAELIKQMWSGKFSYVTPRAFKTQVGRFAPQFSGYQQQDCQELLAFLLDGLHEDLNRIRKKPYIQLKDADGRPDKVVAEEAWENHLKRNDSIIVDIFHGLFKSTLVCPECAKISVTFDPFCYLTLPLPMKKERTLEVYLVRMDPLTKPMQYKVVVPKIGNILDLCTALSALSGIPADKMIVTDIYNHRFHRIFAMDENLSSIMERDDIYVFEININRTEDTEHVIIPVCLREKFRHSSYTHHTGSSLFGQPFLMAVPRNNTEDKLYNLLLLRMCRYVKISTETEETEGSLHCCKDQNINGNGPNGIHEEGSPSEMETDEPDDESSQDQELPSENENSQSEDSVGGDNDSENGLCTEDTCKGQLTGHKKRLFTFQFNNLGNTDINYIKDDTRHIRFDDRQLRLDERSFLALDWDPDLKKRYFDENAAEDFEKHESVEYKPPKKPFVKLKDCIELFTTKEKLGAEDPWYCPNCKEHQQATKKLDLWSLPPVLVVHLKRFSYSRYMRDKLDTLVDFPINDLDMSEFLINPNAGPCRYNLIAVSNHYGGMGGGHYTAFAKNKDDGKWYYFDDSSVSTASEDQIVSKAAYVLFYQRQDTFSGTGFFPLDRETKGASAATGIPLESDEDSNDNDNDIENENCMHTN
Summary of the method: as §1

Chain of UCHL1 (P09936 whole entry, looked up): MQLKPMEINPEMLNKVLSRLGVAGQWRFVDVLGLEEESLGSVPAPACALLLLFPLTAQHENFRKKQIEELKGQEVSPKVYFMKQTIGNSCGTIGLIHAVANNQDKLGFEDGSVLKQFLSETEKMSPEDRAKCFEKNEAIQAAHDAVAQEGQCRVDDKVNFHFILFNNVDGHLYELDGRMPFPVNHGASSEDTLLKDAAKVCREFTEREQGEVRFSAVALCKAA
Chain of USP10 (Q14694 whole entry): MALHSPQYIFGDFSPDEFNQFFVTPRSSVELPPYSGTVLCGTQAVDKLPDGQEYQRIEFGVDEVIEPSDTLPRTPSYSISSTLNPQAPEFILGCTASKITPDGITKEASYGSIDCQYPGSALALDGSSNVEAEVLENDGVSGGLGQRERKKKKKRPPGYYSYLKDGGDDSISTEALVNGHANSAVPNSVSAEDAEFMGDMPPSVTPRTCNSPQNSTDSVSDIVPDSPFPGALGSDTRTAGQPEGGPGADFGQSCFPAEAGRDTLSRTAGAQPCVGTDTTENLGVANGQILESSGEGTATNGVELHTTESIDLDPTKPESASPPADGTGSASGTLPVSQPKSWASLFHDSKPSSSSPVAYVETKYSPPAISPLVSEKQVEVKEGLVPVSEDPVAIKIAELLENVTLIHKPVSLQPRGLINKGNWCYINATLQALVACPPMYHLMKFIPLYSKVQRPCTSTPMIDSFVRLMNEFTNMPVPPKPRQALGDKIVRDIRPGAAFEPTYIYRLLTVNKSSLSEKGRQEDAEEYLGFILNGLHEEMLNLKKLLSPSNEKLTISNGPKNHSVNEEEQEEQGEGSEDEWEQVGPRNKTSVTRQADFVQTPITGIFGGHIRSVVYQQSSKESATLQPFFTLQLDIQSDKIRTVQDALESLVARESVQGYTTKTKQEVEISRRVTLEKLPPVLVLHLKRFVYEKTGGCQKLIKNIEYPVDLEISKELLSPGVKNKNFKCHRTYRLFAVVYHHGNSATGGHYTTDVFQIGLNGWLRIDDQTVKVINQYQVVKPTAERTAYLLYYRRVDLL

CC(O)CC1CCN(C(=O)CCl)CC1 (centres undefined)
log2 ratio of Biotin-Ahx-Ub-VS probe labelling (OTUD6B): -0.0339 | log2 ratio of Biotin-Ahx-Ub-VS probe labelling (OTUD7B): -0.302 | log2 ratio of Biotin-Ahx-Ub-VS probe labelling (PRPF8): 0.0532 | log2 ratio of Biotin-Ahx-Ub-VS probe labelling (PSMD7): -0.0764 | log2 ratio of Biotin-Ahx-Ub-VS probe labelling (UCHL1): -1.53 (active) | log2 ratio of Biotin-Ahx-Ub-VS probe labelling (UCHL3): 0.294 | log2 ratio of Biotin-Ahx-Ub-VS probe labelling (UCHL5): -0.019 | log2 ratio of Biotin-Ahx-Ub-VS probe labelling (USP10): -0.0376 | log2 ratio of Biotin-Ahx-Ub-VS probe labelling (USP15): -0.0583
